Laboratory results published in PubChem BioAssay (EPA / NIEHS).
Active and inactive are the calls of the source. Rule for the calls: active = hit-call score of the fitted dose curve at least 0.9, where 1 is the maximum; inactive = score below 0.9.

What was measured:
Conditions in all cases: mRNA level, 48 h; actives raise or lower the signal
BCL2L11 (gene 10018) = assay: LTEA_HepaRG_BCL2L11: Life Technologies and Expression Analysis (LTEA) Assay for Bcl-2 (BCL2L11) gene using HepaRG (AID 2283473)
Method in brief: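 Read-out is BCL2L11 transcript level by qRT-PCR, normalized to three housekeeping genes and fitted bidirectionally against 0.5% DMSO vehicle. HepaRG cells received chemicals for 48 h in serum-free induction medium, 100 uM down in half-log dilutions.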

[1] = read-out: Apolipoprotein A-V (APOA5) gene, APOA5 (gene 116519); assay: LTEA_HepaRG_APOA5: Life Technologies and Expression Analysis (LTEA) Assay for Apolipoprotein A-V (APOA5) gene using HepaRG (AID 2283474)
Method in brief: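 Readout is APOA5 transcript level by qRT-PCR on Fluidigm dynamic arrays, normalized to three housekeeping genes. HepaRG cultures received chemicals for 48 h at up to 100 uM (half-log steps, 0.5% DMSO), with gain or loss scored relative to DMSO.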

[2] = read-out: Apoptosis regulator Bcl-2 (Homo sapiens) (UniProt P10415); assay: LTEA_HepaRG_BCL2: Life Technologies and Expression Analysis (LTEA) Assay for Bcl-2 gene using HepaRG (AID 2283475)
Method in brief: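 Differentiated human HepaRG cells in serum-free induction medium exposed 48 h, in duplicate, to 8-point half-log series from 100 uM in 0.5% DMSO. BCL2 mRNA by qRT-PCR (TaqMan/Fluidigm), normalized to ACTB, GAPDH, POLR2A; bidirectional fit against DMSO.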

[3] = read-out: Bcl-2 (BID) gene, BID (gene 637); assay: LTEA_HepaRG_BID: Life Technologies and Expression Analysis (LTEA) Assay for Bcl-2 (BID) gene using HepaRG (AID 2283476)
Method in brief: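 Gene expression by qRT-PCR in HepaRG cells after 48 h exposure, duplicate wells, eight half-log concentrations topping at 100 uM in 0.5% DMSO. Normalized to ACTB, GAPDH, POLR2A; bidirectional fitting relative to DMSO.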

Caspase-3 (Homo sapiens) = Caspase-3 (Homo sapiens) (UniProt P42574); assay: LTEA_HepaRG_CASP3: Life Technologies and Expression Analysis (LTEA) Assay for cysteine-aspartic acid protease (CASP3) using HepaRG (AID 2283477)
Chain of Caspase-3 (Homo sapiens) (P42574 whole entry, looked up): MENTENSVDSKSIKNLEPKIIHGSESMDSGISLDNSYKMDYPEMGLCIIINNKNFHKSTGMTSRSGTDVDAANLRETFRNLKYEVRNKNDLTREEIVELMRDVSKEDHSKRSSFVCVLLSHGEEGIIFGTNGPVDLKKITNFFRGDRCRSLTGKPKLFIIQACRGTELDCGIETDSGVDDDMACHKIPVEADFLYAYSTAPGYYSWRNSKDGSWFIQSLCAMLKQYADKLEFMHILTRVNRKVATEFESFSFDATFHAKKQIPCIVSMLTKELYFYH
Method in brief: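 Read-out is CASP3 mRNA level by TaqMan qRT-PCR in human HepaRG cells after 48 h chemical exposure. Eight half-log concentrations topping at 100 uM were tested in 0.5% DMSO; gain or loss was fitted relative to DMSO.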

[4] = read-out: Cytochrome P450 (CYP24A1), CYP24A1 (gene 1591); assay: LTEA_HepaRG_CYP24A1: Life Technologies and Expression Analysis (LTEA) Assay for Cytochrome P450 (CYP24A1) using HepaRG (AID 2283478)
Method in brief: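 HepaRG, 48 h chemical exposure, 8-pt half-log CRC from 100 uM, 0.5% DMSO vehicle, duplicates. Endpoint: CYP24A1 mRNA by Fluidigm TaqMan qRT-PCR, normalized ACTB/GAPDH/POLR2A; gain/loss fit vs DMSO.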

[5] = read-out: cysteine-aspartic acid protease (CASP8), CASP8 (gene 841); assay: LTEA_HepaRG_CASP8: Life Technologies and Expression Analysis (LTEA) Assay for cysteine-aspartic acid protease (CASP8) using HepaRG (AID 2283480)
Method in brief: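 HepaRG, 48 h exposure, duplicate wells; 8 conc, half-log from 100 uM, 0.5% DMSO. Serum-free induction medium. CASP8 mRNA by TaqMan qRT-PCR, norm. ACTB/GAPDH/POLR2A; gain/loss fitted vs DMSO.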

[6] = read-out: Cytochrome P450 (CYP2B6), CYP2B6 (gene 1555); assay: LTEA_HepaRG_CYP2B6: Life Technologies and Expression Analysis (LTEA) Assay for Cytochrome P450 (CYP2B6) using HepaRG (AID 2283481)
Method in brief: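 HepaRG cells plated 48 h, switched to serum-free induction medium, then dosed 48 h (8 points, half-log from 100 uM, 0.5% DMSO). RNA isolated; CYP2B6 expression measured by qRT-PCR; gain or loss fitted relative to DMSO.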

[7] = read-out: Cytochrome P450 2C19 (Homo sapiens) (UniProt P33261); assay: LTEA_HepaRG_CYP2C19: Life Technologies and Expression Analysis (LTEA) Assay for CYP2C19 using HepaRG (AID 2283482)
Method in brief: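 Transcript levels of CYP2C19 were quantified by qRT-PCR after HepaRG cells were treated for 48 hours with test chemicals up to 100 uM (eight half-log concentrations, 0.5% DMSO vehicle). Gain or loss of signal was fitted relative to DMSO.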

CYP2C8 (gene 1558) = assay: LTEA_HepaRG_CYP2C8: Life Technologies and Expression Analysis (LTEA) Assay for CYP2C8 using HepaRG (AID 2283483)
Method in brief: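 CYP2C8 mRNA induction or loss, by qRT-PCR normalized to ACTB/GAPDH/POLR2A, is read in HepaRG cells after 48 h treatment. Concentrations run from 100 uM down in half-log dilutions, with 0.5% DMSO as vehicle and baseline.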

CYP2C9 (gene 1559) = assay: LTEA_HepaRG_CYP2C9: Life Technologies and Expression Analysis (LTEA) Assay for CYP2C9 using HepaRG (AID 2283484)
Method in brief: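 Cells plated 48 h, switched to serum-free induction medium, then treated in duplicate for 48 h at eight concentrations (max 100 uM, 0.5% DMSO). RNA then analysed by qRT-PCR for CYP2C9; curves fitted in both directions relative to DMSO.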

CYP2E1 (gene 1571) = assay: LTEA_HepaRG_CYP2E1: Life Technologies and Expression Analysis (LTEA) Assay for CYP2E1 using HepaRG (AID 2283485)
Method in brief: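 HepaRG cells, plated 48 h, then exposed 48 h in serum-free induction medium to eight half-log concentrations from 100 uM in 0.5% DMSO, duplicate. CYP2E1 mRNA by qRT-PCR, normalized to ACTB/GAPDH/POLR2A; bidirectional fit versus DMSO.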

CYP4A11 (gene 1579) = assay: LTEA_HepaRG_CYP4A11: Life Technologies and Expression Analysis (LTEA) Assay for CYP4A11 using HepaRG (AID 2283486)
Method in brief: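 HepaRG, 48 h chem exposure, 8 conc (100 uM top, half-log), 0.5% DMSO vehicle; qRT-PCR readout, housekeeping-gene normalized; bidirectional curve fit vs DMSO baseline.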

[8] = read-out: Cytochrome P450 3A4 (Homo sapiens) (UniProt P08684); assay: LTEA_HepaRG_CYP3A4: Life Technologies and Expression Analysis (LTEA) Assay for CYP3A4 using HepaRG (AID 2283487)
Method in brief: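 Differentiated HepaRG cells in serum-free induction medium exposed in duplicate for 48 h to 8 half-log concentrations up to 100 uM in 0.5% DMSO. CYP3A4 mRNA measured by qRT-PCR normalized to ACTB, GAPDH and POLR2A; bidirectional fit versus DMSO.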

[9] = read-out: DNA damage-inducible transcript 3 (DDIT3), DDIT3 (gene 1649); assay: LTEA_HepaRG_DDIT3: Life Technologies and Expression Analysis (LTEA) Assay for DNA damage-inducible transcript 3 (DDIT3) using HepaRG (AID 2283488)
Method in brief: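 HepaRG cells, 48 h after plating, exposed 48 h in serum-free induction medium to 8 half-log concentrations up to 100 uM in 0.5% DMSO, in duplicate. DDIT3 mRNA measured by TaqMan qRT-PCR, normalized to ACTB, GAPDH and POLR2A. Fitted bidirectionally against DMSO.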

[10] = read-out: Pro-epidermal growth factor (Homo sapiens) (UniProt P01133); assay: LTEA_HepaRG_EGF: Life Technologies and Expression Analysis (LTEA) Assay for Epidermal growth factor (EGF) using HepaRG (AID 2283489)
Method in brief: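 HepaRG, 48 h dosing, 100 uM top, half-log x8, 0.5% DMSO. Readout: TaqMan qRT-PCR (Fluidigm array), housekeeping-normalized. Gain or loss of signal fit vs DMSO.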

[11] = read-out: Ezrin (EZR), EZR (gene 7430); assay: LTEA_HepaRG_EZR: Life Technologies and Expression Analysis (LTEA) Assay for Ezrin (EZR) using HepaRG (AID 2283491)
Method in brief: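 Differentiated human HepaRG cells, 48 h after plating, were exposed in serum-free induction medium for 48 hours to eight half-log concentrations up to 100 uM in 0.5% DMSO. EZR mRNA was measured by TaqMan qRT-PCR, normalized to ACTB, GAPDH and POLR2A, and fitted bidirectionally against DMSO.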

[12] = read-out: Cytochrome P450 3A7 (Homo sapiens) (UniProt P24462); assay: LTEA_HepaRG_CYP3A7: Life Technologies and Expression Analysis (LTEA) Assay for CYP3A7 using HepaRG (AID 2283492)
Method in brief: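 Human HepaRG liver cells, 48 h post-plating, switched to serum-free induction medium and exposed in duplicate for 48 h. Dosing: 100 uM top, half-log dilutions, 8 points, 0.5% DMSO vehicle. Read-out: CYP3A7 mRNA, gain or loss fitted against DMSO baseline.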

[13] = read-out: Cytochrome P450 (CYP1A2), CYP1A2 (gene 1544); assay: LTEA_HepaRG_CYP1A2: Life Technologies and Expression Analysis (LTEA) Assay for Cytochrome P450 (CYP1A2) using HepaRG (AID 2283479)
Method in brief: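 CYP1A2 transcript induction or loss, quantified by Fluidigm qRT-PCR against three housekeeping genes, was fitted bidirectionally against 0.5% DMSO controls. Human HepaRG cells received eight half-log concentrations from 100 uM over 48 h.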

[14] = read-out: Early growth response protein 1 (EGR1) transcription factor, EGR1 (gene 1958); assay: LTEA_HepaRG_EGR1: Life Technologies and Expression Analysis (LTEA) Assay for Early growth response protein 1 (EGR1) transcription factor using HepaRG (AID 2283490)
Method in brief: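 Read-out is EGR1 mRNA level by qRT-PCR, normalized to three housekeeping genes and analysed for gain or loss of signal against 0.5% DMSO. Source cells: human HepaRG, treated 48 h at up to 100 uM in half-log dilutions.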

Measured: AC50

Chain of Apoptosis regulator Bcl-2 (Homo sapiens) (P10415 whole entry, looked up): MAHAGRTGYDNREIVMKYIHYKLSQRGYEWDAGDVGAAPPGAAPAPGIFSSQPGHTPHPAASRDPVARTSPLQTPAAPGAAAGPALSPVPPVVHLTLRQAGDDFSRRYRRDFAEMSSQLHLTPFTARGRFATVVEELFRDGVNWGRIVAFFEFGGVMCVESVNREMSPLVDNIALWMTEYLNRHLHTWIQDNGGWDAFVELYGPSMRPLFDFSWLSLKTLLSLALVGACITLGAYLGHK
Chain of Cytochrome P450 3A7 (Homo sapiens) (P24462 whole entry, looked up): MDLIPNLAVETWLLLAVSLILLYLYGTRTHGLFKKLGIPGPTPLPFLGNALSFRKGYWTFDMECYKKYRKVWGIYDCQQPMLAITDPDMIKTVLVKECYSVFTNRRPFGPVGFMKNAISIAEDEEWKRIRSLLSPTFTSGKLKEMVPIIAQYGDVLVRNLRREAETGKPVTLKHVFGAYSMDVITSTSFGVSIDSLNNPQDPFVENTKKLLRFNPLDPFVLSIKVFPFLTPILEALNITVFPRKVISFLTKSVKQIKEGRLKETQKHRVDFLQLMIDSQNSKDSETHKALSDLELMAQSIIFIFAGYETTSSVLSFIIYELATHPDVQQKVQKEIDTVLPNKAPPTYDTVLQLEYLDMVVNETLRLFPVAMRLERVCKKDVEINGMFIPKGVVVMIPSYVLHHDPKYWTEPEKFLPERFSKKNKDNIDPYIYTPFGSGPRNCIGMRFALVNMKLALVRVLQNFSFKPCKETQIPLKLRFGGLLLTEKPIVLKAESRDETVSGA
Chain of Cytochrome P450 3A4 (Homo sapiens) (P08684 whole entry, looked up): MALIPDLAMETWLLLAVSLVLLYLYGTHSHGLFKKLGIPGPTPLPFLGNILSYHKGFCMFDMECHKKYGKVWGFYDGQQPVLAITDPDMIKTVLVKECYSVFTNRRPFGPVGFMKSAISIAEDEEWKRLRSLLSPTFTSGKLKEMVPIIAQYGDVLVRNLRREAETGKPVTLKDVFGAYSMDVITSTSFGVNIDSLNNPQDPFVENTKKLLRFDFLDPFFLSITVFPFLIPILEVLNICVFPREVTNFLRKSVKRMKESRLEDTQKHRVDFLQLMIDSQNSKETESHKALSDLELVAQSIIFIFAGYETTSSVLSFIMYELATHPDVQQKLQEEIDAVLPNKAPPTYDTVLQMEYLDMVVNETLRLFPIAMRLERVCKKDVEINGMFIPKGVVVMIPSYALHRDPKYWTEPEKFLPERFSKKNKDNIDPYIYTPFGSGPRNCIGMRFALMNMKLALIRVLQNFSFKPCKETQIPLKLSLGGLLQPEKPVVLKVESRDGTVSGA
Chain of Cytochrome P450 2C19 (Homo sapiens) (P33261 whole entry, looked up): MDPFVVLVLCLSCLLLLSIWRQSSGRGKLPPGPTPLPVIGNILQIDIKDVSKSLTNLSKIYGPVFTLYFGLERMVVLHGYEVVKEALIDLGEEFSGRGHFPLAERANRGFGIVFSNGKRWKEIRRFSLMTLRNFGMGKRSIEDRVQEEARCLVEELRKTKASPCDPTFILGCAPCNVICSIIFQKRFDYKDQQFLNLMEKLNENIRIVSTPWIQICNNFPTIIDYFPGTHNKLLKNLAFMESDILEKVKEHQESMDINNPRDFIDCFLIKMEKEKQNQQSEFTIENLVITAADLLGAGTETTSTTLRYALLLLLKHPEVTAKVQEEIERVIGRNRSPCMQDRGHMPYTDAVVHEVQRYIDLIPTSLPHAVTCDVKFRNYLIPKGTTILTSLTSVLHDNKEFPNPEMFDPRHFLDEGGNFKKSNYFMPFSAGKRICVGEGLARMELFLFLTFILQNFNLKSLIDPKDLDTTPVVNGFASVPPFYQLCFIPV

NC(=O)NN=Cc1ccc([N+](=O)[O-])o1
active: [3] 0.267 µM | [4] 0.456 µM | CYP2E1 (gene 1571) 19 µM | [10] 50 µM
not listed: [13] | [14]
inactive: all other assays above

c1ccc(C(O[C@@H]2CCCN(CCc3ccc4c(c3)OCO4)C2)c2ccccc2)cc1
inactive: BCL2L11 (gene 10018) | [1] | [4] | [10] | [11]
active: [2] 73.2 µM | [3] 91 µM | Caspase-3 (Homo sapiens) 76.7 µM | [13] 12.2 µM | [5] 78.6 µM | [6] 72 µM | CYP2C8 (gene 1558) 77.1 µM | CYP2C9 (gene 1559) 85.2 µM | CYP2E1 (gene 1571) 50 µM | CYP4A11 (gene 1579) 59.7 µM | [9] 63.6 µM | [14] 84.1 µM

Cc1nccn1-c1ccc(Sc2cccc(C3(C(N)=O)CCOCC3)c2)cc1
inactive: [3] | [4] | [11]
active: BCL2L11 (gene 10018) 3.37 µM | [1] 11.3 µM | [2] 7.26 µM | Caspase-3 (Homo sapiens) 2.48 µM | [13] 18.6 µM | [5] 28.1 µM | [6] 9.76 µM | CYP2C8 (gene 1558) 12.6 µM | CYP2C9 (gene 1559) 12.2 µM | CYP2E1 (gene 1571) 6.52 µM | CYP4A11 (gene 1579) 4.94 µM | [8] 13.4 µM | [9] 4.47 µM | [10] 32.8 µM | [14] 21.9 µM | [12] 10.4 µM

CCc1cccc(CC)c1N
active: [13] 50 µM | [6] 6.35 µM
not listed: [7] | [14]
inactive: all other assays above

Cc1ncc([C@@H](CCCCCCc2ccc3c(n2)NCCC3)CC(=O)O)cn1
active: CYP2E1 (gene 1571) 50 µM | CYP4A11 (gene 1579) 15.7 µM | [8] 31 µM
not listed: [13]
inactive: all other assays above

OCCNCCO
active: [6] 50 µM | CYP2C9 (gene 1559) 50 µM | CYP2E1 (gene 1571) 45 µM
not listed: [7] | [14]
inactive: all other assays above

C=CCc1cc(S(=O)(=O)c2ccc(O)c(CC=C)c2)ccc1O
active: [1] 89 µM | [6] 80.6 µM | [7] 95.4 µM | CYP2C8 (gene 1558) 97.2 µM | CYP2C9 (gene 1559) 93 µM | CYP2E1 (gene 1571) 86.3 µM | CYP4A11 (gene 1579) 94.4 µM | [8] 80.4 µM | [9] 84.9 µM | [12] 76.8 µM
inactive: BCL2L11 (gene 10018) | [2] | [3] | Caspase-3 (Homo sapiens) | [4] | [5] | [10] | [14] | [11]
